Data published in PubChem BioAssay AID1159580 (chemical genetic matrix, 2015).
The campaign covered roughly 5,500 compounds. About 2,000 (36%) were called active. Not shown: some 18% with an inconclusive outcome. Rule as the data show it: active = normalized growth mostly below about 0.91 (no sharp cut-off); inconclusive = no clear call, values can overlap the other calls; inactive = mostly above about 0.92. The list shows a part of the results.

Assay: chemical genetic growth profiling, strain panel (AID 1159580);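 also: tested at 20 µM; growth read once vehicle control cultures reached saturation at 30 °C; 1 = growth at the plate median or of vehicle wells; lower values mean less growth of the strain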
Settings: S. cerevisiae deletion strains, growth OD
[1] = locus YAR019C, strain CDC15, active compounds read low
[2] = locus YBL105C, strain PKC1, active compounds read low
[3] = locus YBR135W, strain CKS1, active compounds read low
[4] = locus YBR136W, strain MEC1, active compounds read low
[5] = locus YBR160W, strain CDC28, active compounds read low
[6] = locus YDL017W, strain CDC7, active compounds read low
[7] = locus YDL028C, strain MPS1, active compounds read low
[8] = locus YDL101C, strain DUN1, active compounds read low
[9] = locus YDL108W, strain KIN28, active compounds read low
[10] = locus YDL132W, strain cdc53, active compounds read low
[11] = locus YDL214C, strain PRR2, active compounds read low
[12] = locus YDR052C, strain DBF4, active compounds read low
[13] = locus YDR054C, strain cdc34, active compounds read low
[14] = locus YDR226W, strain ADK1, active compounds read low
[15] = locus YDR477W, strain SNF1, active compounds read low
[16] = locus YER123W, strain YCK3, active compounds read low
[17] = locus YER133W, strain GLC7, active compounds read low
[18] = locus YFL009W, strain cdc4, active compounds read low
[19] = locus YFL029C, strain CAK1, active compounds read low
[20] = locus YFR003C, strain YPI1, active compounds read low
[21] = locus YFR019W, strain FAB1, active compounds read low
[22] = locus YFR028C, strain CDC14, active compounds read low
[23] = locus YGR040W, strain KSS1, active compounds read low
[24] = locus YGR052W, strain FMP48, active compounds read low
[25] = locus YGR092W, strain DBF2, active compounds read low
[26] = locus YHR030C, strain SLT2, active compounds read low
[27] = locus YHR079C, strain IRE1, active compounds read low
[28] = locus YHR082C, strain KSP1, active compounds read low
[29] = locus YHR205W, strain SCH9, active compounds read low
[30] = locus YIL147C, strain SLN1, active compounds read low
[31] = locus YJL095W, strain BCK1, active compounds read low
[32] = locus YJL128C, strain PBS2, active compounds read low
[33] = locus YJL157C, strain FAR1, active compounds read low
[34] = locus YJR016C, strain ILV3, active compounds read low
[35] = locus YJR066W, strain TOR1 (second series), active compounds read low
[36] = locus YJR066W, strain TOR1, active compounds read low
[37] = locus YKL048C, strain ELM1, active compounds read low
[38] = locus YKL067W, strain YNK1, active compounds read low
[39] = locus YKL101W, strain HSL1, active compounds read low
[40] = locus YKL193C, strain SDS22, active compounds read low
[41] = locus YKL203C, strain TOR2, active compounds read low
[42] = locus YLR113W, strain HOG1, active compounds read low
[43] = locus YLR133W, strain CKI1, active compounds read low
[44] = locus YLR403W, strain SFP1, active compounds read low
[45] = locus YML070W, strain DAK1, active compounds read low
[46] = locus YMR001C, strain CDC5, active compounds read low
[47] = locus YMR205C, strain PFK2 (second series), active compounds read low
[48] = locus YMR277W, strain FCP1, active compounds read low
[49] = locus YNL006W, strain LST8, active compounds read low
[50] = locus YNL020C, strain ARK1, active compounds read low
[51] = locus YNL161W, strain CBK1, active compounds read low
[52] = locus YNL183C, strain NPR1, active compounds read low
[53] = locus YNL207W, strain RIO2, active compounds read low
[54] = locus YNL222W, strain SSU72, active compounds read low
[55] = locus YNL307C, strain MCK1 (second series), active compounds read low
[56] = locus YOL078W, strain AVO1, active compounds read low
[57] = locus YOL136C, strain PFK27, active compounds read low
[58] = locus YOR061W, strain CKA2, active compounds read low
[59] = locus YOR119C, strain RIO1, active compounds read low
[60] = locus YOR231W, strain MKK1, active compounds read low
[61] = locus YOR329C, strain SCD5, active compounds read low
[62] = locus YPL031C, strain PHO85, active compounds read low
[63] = locus YPL153C, strain RAD53, active compounds read low
[64] = locus YPL204W, strain HRR25, active compounds read low
[65] = locus YPL209C, strain IPL1, active compounds read low
[66] = locus YPL256C, strain CLN2, active compounds read low
[67] = locus YPR025C, strain CCL1, active compounds read low
[68] = locus YPR106W, strain ISR1, active compounds read low
[69] = locus YPR111W, strain DBF20, active compounds read low
[70] = strain NNK1, active compounds read low
[71] = strain TSCII, active compounds read low

Measured: normalized growth

COc1cc(NC(=S)NC(=O)c2ccccc2)c(OC)cc1Cl
inactive: [1] 0.985 | [2] 0.995 | [3] 0.99 | [4] 0.99 | [5] 0.997 | [6] 0.998 | [7] 0.988 | [8] 0.998 | [9] 0.981 | [10] 1 | [11] 0.962 | [12] 0.996 | [13] 0.994 | [14] 0.996 | [15] 0.973 | [16] 0.963 | [17] 0.986 | [18] 0.994 | [19] 0.98 | [20] 0.998 | [21] 0.974 | [22] 1 | [23] 0.963 | [24] 1.04 | [25] 0.989 | [26] 0.949 | [27] 0.979 | [28] 1 | [29] 0.9 | [30] 0.993 | [31] 0.961 | [32] 0.971 | [33] 0.989 | [34] 1 | [35] 0.951 | [36] 0.997 | [37] 0.981 | [38] 0.974 | [39] 0.939 | [40] 1 | [41] 1.05 | [42] 0.91 | [43] 0.968 | [44] 0.941 | [45] 0.957 | [46] 0.995 | [47] 0.977 | [48] 1 | [49] 0.991 | [50] 0.977 | [51] 1 | [52] 0.981 | [53] 1 | [54] 0.992 | [55] 0.968 | [56] 0.999 | [57] 0.968 | [58] 0.953 | [59] 0.983 | [60] 0.962 | [61] 0.996 | [62] 0.971 | [63] 0.966 | [64] 0.986 | [65] 0.995 | [66] 0.959 | [67] 0.998 | [68] 0.989 | [69] 0.986 | [70] 0.981 | [71] 1

COc1cc(NC(=S)N(C)C)c(OC)cc1Cl
inactive: [1] 0.984 | [2] 0.987 | [3] 0.996 | [4] 0.977 | [5] 0.991 | [6] 0.985 | [7] 0.987 | [8] 0.991 | [9] 0.996 | [10] 0.999 | [11] 0.984 | [12] 0.992 | [13] 0.983 | [14] 0.987 | [15] 0.979 | [16] 0.978 | [17] 0.99 | [18] 0.99 | [19] 0.983 | [20] 0.99 | [21] 0.971 | [22] 0.995 | [23] 0.974 | [24] 1.07 | [25] 0.992 | [26] 0.977 | [27] 0.984 | [28] 1.03 | [29] 0.963 | [30] 0.984 | [31] 0.982 | [32] 0.976 | [33] 0.997 | [34] 0.993 | [35] 0.967 | [36] 1 | [37] 0.991 | [38] 0.991 | [39] 0.971 | [40] 0.986 | [41] 1.03 | [42] 0.932 | [43] 0.987 | [44] 0.986 | [45] 0.974 | [46] 0.985 | [47] 0.988 | [48] 0.997 | [49] 0.984 | [50] 0.991 | [51] 0.982 | [52] 0.968 | [53] 0.987 | [54] 0.992 | [55] 1 | [56] 0.991 | [57] 0.984 | [58] 0.996 | [59] 1.01 | [60] 0.968 | [61] 0.984 | [62] 0.976 | [63] 0.97 | [64] 0.991 | [65] 0.988 | [66] 0.948 | [67] 0.999 | [68] 0.993 | [69] 0.996 | [70] 1 | [71] 0.989

COc1cc(NC(=S)NNS(=O)(=O)c2ccc(C)cc2)c(OC)cc1Cl
inactive: [1] 0.982 | [2] 0.974 | [3] 0.978 | [4] 0.971 | [5] 0.984 | [6] 0.984 | [7] 0.982 | [8] 0.976 | [9] 0.984 | [10] 0.974 | [11] 0.939 | [12] 0.986 | [13] 0.949 | [14] 0.974 | [15] 0.933 | [16] 0.921 | [17] 0.953 | [18] 0.982 | [19] 0.976 | [20] 0.985 | [21] 0.955 | [22] 0.968 | [23] 0.942 | [24] 1.06 | [25] 1.01 | [26] 0.858 | [27] 0.997 | [28] 1.02 | [29] 0.961 | [30] 0.986 | [31] 0.927 | [32] 0.966 | [33] 0.975 | [34] 0.977 | [35] 0.955 | [36] 0.97 | [37] 0.953 | [38] 0.94 | [39] 0.935 | [40] 0.97 | [41] 1 | [43] 0.947 | [44] 0.959 | [45] 0.942 | [46] 0.979 | [47] 0.947 | [48] 0.963 | [49] 0.986 | [50] 0.96 | [51] 0.984 | [52] 0.939 | [53] 0.981 | [54] 0.973 | [55] 0.941 | [56] 0.971 | [57] 0.929 | [58] 0.967 | [59] 1.05 | [60] 0.994 | [61] 0.984 | [62] 0.95 | [63] 0.95 | [64] 0.92 | [65] 0.972 | [66] 0.886 | [67] 0.972 | [68] 0.977 | [69] 0.951 | [70] 0.972 | [71] 0.98
active: [42] 0.849
